In PubChem BioAssay (NCI):
The panel holds about 79,000 compounds, 15% with a hit somewhere; the sample as a whole holds those more often. Unmarked numbers belong to inactive results. Calls of active or inactive are those of the source. Cut-off read from the data, not from the text of the source: active = growth inhibition above about 70%; inactive = the rest.

Legend:
[1] = NCI Yeast Anticancer Drug Screen. Data for the rad52 strain (AID 147);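 note: 0% = growth of vehicle-treated control cultures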; details: S. cerevisiae rad52 mutant growth inhibition, stronger effect = higher value
Summary of the method: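 Growth of repair-deficient yeast cells was compared between compound-treated and vehicle-treated cultures to give percent inhibition.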

[2] = NCI Yeast Anticancer Drug Screen. Data for the wt1 strain (AID 149);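 note: 0% = growth of vehicle-treated wt1 cultures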; details: S. cerevisiae wt1 strain (SPY 50644) growth inhibition, stronger effect = higher value
Summary of the method: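 wt1 strain grown with compound or vehicle; inhibition taken from the growth difference.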

[3] = NCI Yeast Anticancer Drug Screen. Data for the rad50EPP+ strain (AID 151);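 note: 0% = growth of vehicle-treated control cultures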; details: S. cerevisiae rad50 mutant strain, stronger effect = higher value
Summary of the method: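 Measured: growth inhibition of rad50EPP+ yeast. Reference: vehicle-treated controls. Screen uses strains with defined genetic alterations in DNA damage repair or cell cycle control.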

[4] = NCI Yeast Anticancer Drug Screen. Data for the mgt1 strain (AID 153); details: S. cerevisiae mgt1 mutant growth inhibition, stronger effect = higher value
Summary of the method: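 Compounds were applied to mgt1 mutant yeast, and growth was then compared against vehicle-treated control cultures to give percent inhibition.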

[5] = NCI Yeast Anticancer Drug Screen. Data for the rad50 strain (AID 155);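 note: 0% = growth of vehicle-only cultures of the same strain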; details: S. cerevisiae rad50 strain growth inhibition, stronger effect = higher value
Summary of the method: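 DNA repair mutant yeast, compound exposure, growth read-out; inhibition is taken relative to vehicle.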

[6] = NCI Yeast Anticancer Drug Screen. Data for the mec2-1 strain (AID 157); details: S. cerevisiae mec2-1 strain, stronger effect = higher value
Summary of the method: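 Compounds were applied to mec2-1 yeast cells. Their growth was then compared with that of vehicle-treated cultures to give growth inhibition.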

[7] = NCI Yeast Anticancer Drug Screen. Data for the rad14 strain (AID 159);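 note: 0% = growth of vehicle-treated control cultures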; details: S. cerevisiae rad14 strain growth inhibition, stronger effect = higher value
Summary of the method: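 DNA repair-defective yeast, compound-exposed; % growth inhibition derived by comparison with vehicle-treated controls.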

[8] = NCI Yeast Anticancer Drug Screen. Data for the sgs1 mgt1 strain (AID 161);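 note: 0% = growth of cultures given vehicle only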; details: S. cerevisiae sgs1 mgt1 strain, stronger effect = higher value
Summary of the method: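 Percent growth inhibition was derived by comparing compound-exposed mutant yeast with vehicle-exposed cultures. The strain carries alterations in DNA damage repair.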

[9] = NCI Yeast Anticancer Drug Screen. Data for the CLN2oe strain (AID 163);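 note: 0% = growth of vehicle-only control cultures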; details: S. cerevisiae CLN2oe strain, stronger effect = higher value
Summary of the method: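 Cells of an engineered yeast line with disturbed cell-cycle regulation are treated with compound. Inhibition of growth is then calculated relative to the vehicle-treated reference.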

[10] = NCI Yeast Anticancer Drug Screen. Data for the cln2 rad14 strain (AID 165);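 note: 0% = growth equal to vehicle treated cultures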; details: S. cerevisiae cln2 rad14 strain, stronger effect = higher value
Summary of the method: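 Strain: cln2 rad14 yeast, altered in cell cycle control and DNA damage repair. Read-out: growth inhibition vs vehicle.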

[11] = NCI Yeast Anticancer Drug Screen. Data for the bub3 strain (AID 167); details: S. cerevisiae bub3 mutant strain, stronger effect = higher value
Summary of the method: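 In this screen, a yeast mutant lacking normal mitotic checkpoint function is challenged with compound. Relative growth versus vehicle gives the inhibition value.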

[12] = NCI Yeast Anticancer Drug Screen. Data for the wt2 strain (AID 169);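 note: 0% = growth of vehicle-treated yeast cultures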; details: S. cerevisiae wt2 strain growth inhibition, stronger effect = higher value
Summary of the method: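 Growth of compound-treated yeast is measured and expressed as inhibition relative to vehicle-only controls.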

[13] = NCI Yeast Anticancer Drug Screen. Data for the sgs1 strain (AID 173);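 note: 0% = growth of vehicle-only control cultures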; details: S. cerevisiae sgs1 mutant, stronger effect = higher value
Summary of the method: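 Strain with an altered DNA repair or cell cycle pathway exposed to compound. Growth then measured. Value = inhibition versus vehicle control.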

[14] = NCI Yeast Anticancer Drug Screen. Data for the mlh1 rad18 strain (AID 175); details: S. cerevisiae mlh1 rad18 strain growth inhibition, stronger effect = higher value
Summary of the method: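 A repair-deficient yeast strain is exposed to test compound, and growth is scored relative to vehicle-treated controls.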

[15] = NCI Yeast Anticancer Drug Screen. Data for the rad18 strain (AID 177); details: S. cerevisiae rad18 mutant growth inhibition, stronger effect = higher value
Summary of the method: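 DNA-repair-defective yeast; compound treatment; growth inhibition scored against vehicle.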

[16] = at 5.0 µM (retest, dose inferred, filed as 0.5)
[17] = at 50.0 µM (retest, dose inferred, filed as 5.0)

CC/C(=C(\c1ccccc1)c1ccc(OCCN(C)C)cc1)c1ccccc1
growth inhibition ([1]; at 1.2 µM): 15%
growth inhibition ([1]; at 3.7 µM): 11%
growth inhibition ([1]; at 11.0 µM): 38%
growth inhibition ([1]; at 33.0 µM): 98% (active)
growth inhibition ([1]; at 100.0 µM): 98% (active)
growth inhibition ([2]; at 1.2 µM): 8%
growth inhibition ([2]; at 3.7 µM): -8%
growth inhibition ([2]; at 11.0 µM): 22%
growth inhibition ([2]; at 33.0 µM): 98% (active)
growth inhibition ([2]; at 100.0 µM): 50%
growth inhibition ([3]; at 1.2 µM): 12%
growth inhibition ([3]; at 3.7 µM): 2%
growth inhibition ([3]; at 11.0 µM): 1%
growth inhibition ([3]; at 33.0 µM): 97% (active)
growth inhibition ([3]; at 100.0 µM): 97% (active)
growth inhibition ([4]; at 1.2 µM): 7%
growth inhibition ([4]; at 3.7 µM): 8%
growth inhibition ([4]; at 11.0 µM): 94% (active)
growth inhibition ([4]; at 33.0 µM): 98% (active)
growth inhibition ([4]; at 100.0 µM): 97% (active)
growth inhibition ([5]; at 1.2 µM): 9%
growth inhibition ([5]; at 3.7 µM): 21%
growth inhibition [5, 16]: 44%
growth inhibition ([5]; at 11.0 µM): 64%
growth inhibition ([5]; at 33.0 µM): 98% (active)
growth inhibition [5, 17]: 99% (active)
growth inhibition ([5]; at 50.0 µM): 90% (active)
growth inhibition ([5]; at 100.0 µM): 97% (active)
growth inhibition ([6]; at 1.2 µM): -9%
growth inhibition ([6]; at 3.7 µM): -11%
growth inhibition [6, 16]: 46%
growth inhibition ([6]; at 11.0 µM): 46%
growth inhibition ([6]; at 33.0 µM): 98% (active)
growth inhibition [6, 17]: 99% (active)
growth inhibition ([6]; at 50.0 µM): 93.4% (active)
growth inhibition ([6]; at 100.0 µM): 97% (active)
growth inhibition ([7]; at 1.2 µM): -26%
growth inhibition ([7]; at 3.7 µM): -9%
growth inhibition ([7]; at 11.0 µM): 89% (active)
growth inhibition ([7]; at 33.0 µM): 97% (active)
growth inhibition ([7]; at 100.0 µM): 96% (active)
growth inhibition [8, 16]: -12%
growth inhibition [8, 17]: 98% (active)
growth inhibition ([8]; at 50.0 µM): 92.8% (active)
growth inhibition ([9]; at 1.2 µM): 4%
growth inhibition ([9]; at 3.7 µM): 14%
growth inhibition ([9]; at 11.0 µM): 82% (active)
growth inhibition ([9]; at 33.0 µM): 98% (active)
growth inhibition ([9]; at 100.0 µM): 97% (active)
growth inhibition [10, 16]: 30%
growth inhibition [10, 17]: 99% (active)
growth inhibition ([10]; at 50.0 µM): 92% (active)
growth inhibition ([11]; at 1.2 µM): 5%
growth inhibition ([11]; at 3.7 µM): 10%
growth inhibition [11, 16]: 24%
growth inhibition ([11]; at 11.0 µM): 38%
growth inhibition ([11]; at 33.0 µM): 98% (active)
growth inhibition [11, 17]: 92% (active)
growth inhibition ([11]; at 50.0 µM): 91.5% (active)
growth inhibition ([11]; at 100.0 µM): 98% (active)
growth inhibition ([12]; at 1.2 µM): -9%
growth inhibition ([12]; at 3.7 µM): -15%
growth inhibition ([12]; at 11.0 µM): 55%
growth inhibition ([12]; at 33.0 µM): 98% (active)
growth inhibition ([12]; at 100.0 µM): 97% (active)
growth inhibition ([13]; at 1.2 µM): 0%
growth inhibition ([13]; at 3.7 µM): 1%
growth inhibition ([13]; at 11.0 µM): 84% (active)
growth inhibition ([13]; at 33.0 µM): 97% (active)
growth inhibition ([13]; at 100.0 µM): 97% (active)
growth inhibition [14, 16]: 46%
growth inhibition [14, 17]: 99% (active)
growth inhibition ([14]; at 50.0 µM): 40.4%
growth inhibition ([15]; at 1.2 µM): 13%
growth inhibition ([15]; at 3.7 µM): 12%
growth inhibition ([15]; at 11.0 µM): 71% (active)
growth inhibition ([15]; at 33.0 µM): 98% (active)
growth inhibition ([15]; at 100.0 µM): 98% (active)
